PMC5540273 (PLoS ONE, 2017)

Columns and labels:
Settings in all cases: concentration: 1 μM,replicates: in singlicate; n = 1
MEK5 = test system: T1, MEK5
T1 construct: gene MAP2K5

MEK6 = test system: T2, MEK6
T2 construct: gene MAP2K6

MELK = test system: MELK
MERTK = test system: MERTK
MET = test system: MET
MINK = test system: T3, MINK
T3 construct: gene MINK1

MKK7 = test system: MKK7
MKNK1 = test system: MKNK1
MKNK2 = test system: MKNK2
MLCK = test system: T4, MLCK
T4 construct: gene MYLK3

MLK1 = test system: T5, MLK1
T5 construct: gene MAP3K9

MLK2 = test system: MLK2
MLK3 = test system: MLK3
MRCKA = test system: MRCKA
MRCKB = test system: T6, MRCKB
T6 construct: gene CDC42BPB

MST1R = test system: MST1R
MST1 = test system: T7, MST1
T7 construct: gene STK4

MST2 = test system: T8, MST2
T8 construct: gene STK3

MST3 = test system: T9, MST3
T9 construct: gene STK24

MST4 = test system: MST4
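Further: KINOMEscan kinase panel screen.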

SMILES	%Inh (MEK5) [%]	%Inh (MEK6) [%]	%Inh (MELK) [%]	%Inh (MERTK) [%]	%Inh (MET) [%]	%Inh (MINK) [%]	%Inh (MKK7) [%]	%Inh (MKNK1) [%]	%Inh (MKNK2) [%]	%Inh (MLCK) [%]	%Inh (MLK1) [%]	%Inh (MLK2) [%]	%Inh (MLK3) [%]	%Inh (MRCKA) [%]	%Inh (MRCKB) [%]	%Inh (MST1R) [%]	%Inh (MST1) [%]	%Inh (MST2) [%]	%Inh (MST3) [%]	%Inh (MST4) [%]
O=c1[nH]cc(-c2ccc(O)cc2)c2sc(-c3ccncc3)cc12 [GSK1033723]	37	0	0	0	0	0	0	12	26	40	0	0	3	22	14	44	1	7	6	0
CCCC(=O)Nc1n[nH]c2ncccc12 [SB-601436]	0	0	0	5	0	0	0	0	11	0	0	0	1	0	0	12	0	0	0	0
CNC(=O)c1ccccc1Nc1nc(Nc2cccc(CS(C)(=O)=O)c2)ncc1C.O=CO [GSK1520489]	99.9	39	94.6	100	97.3	58	0	0	50	41	97.5	80	72	2	4	93.4	80	49	34	54
CC(C)c1nc(-c2cccc(NS(=O)(=O)c3ccccc3)c2)c(-c2ccnc(Nc3ccc4c(c3)CN(C)CC4)n2)s1 [GSK1649598]	99.1	26	65	42	23	95.1	1	0	81	0	18	0	22	7	0	41	67	26	82	82
NC(=O)Nc1sc(-c2ccc(F)cc2)cc1C(N)=O [GW789449]	89	21	12	10	12	60	0	8	0	0	39	25	35	0	0	0	37	49	21	25
COc1cc2c(Nc3ccc(NC(=O)c4ccccc4)cc3)ncnc2cc1OCCCN1CCOCC1 [GSK301329]	99.9	0	4	65	50	17	0	0	18	0	0	0	13	0	0	43	16	0	0	10
COc1cccc(OC)c1C(=O)Nc1cccc(-c2nn3ccccc3c2-c2ccnc(Nc3cccc(F)c3)n2)c1 [GSK361065]	93.2	3	0	50	34	0	0	0	0	2	4	10	10	0	3	23	20	61	7	0
FC(F)(F)c1cc(Br)cc(Nc2nccc(-c3cnn4ncccc34)n2)c1 [GW810578]	35	12	7	14	0	3	0	19	0	32	0	17	11	0	0	0	5	0	0	17
CSc1nccc(-c2c(-c3ccc(F)cc3)ncn2CCCN2CCOCC2)n1.Cl [SB-217146]	36	15	0	5	0	26	0	0	0	0	0	28	0	0	0	0	0	0	6	0
Cn1ccc2ncnc(Oc3ccc(NC(=O)Nc4cc(C(C)(C)C)on4)c(Cl)c3)c21	71	7	20	94.8	48	91.6	0	3	90	7	11	21	0	13	0	73	0	0	6	0
Cc1cccc(-c2nc(Nc3ccncc3)c3sccc3n2)n1 [GW869641]	58	10	36	0	28	77	16	0	0	10	3	34	19	67	98.5	0	37	17	5	40
Cl.Nc1n[nH]c2cc(-c3ccccn3)ccc12 [GSK2189892]	45	0	2	0	0	0	0	0	32	0	0	0	15	0	0	27	0	0	0	0
O=C(Nc1ccccc1)c1cccc(Oc2ccc3nccn3n2)c1	9	0	11	0	0	6	0	7	6	1	0	0	0	9	0	7	25	14	37	0
O=C(Nc1cccc(C(F)(F)F)c1)c1cccc(Oc2ccc3nccn3n2)c1	32	0	0	17	16	12	36	7	26	0	9	7	8	23	3	3	29	0	0	28
Cc1n[nH]c2cc(Nc3ccnc(Nc4cccc(CN5CCOCC5)c4)n3)ccc12 [GW682569]	98.6	0	0	85	14	22	0	23	67	0	89	38	58	1	0	34	0	26	14	0
COc1ccc(Nc2nccc(N3CCC(NC(=O)c4cccc(C#N)c4)C3)n2)cc1 (centres unmarked) [GSK1379730]	8	0	0	24	9	0	17	0	5	3	1	0	22	0	0	29	19	0	0	0
CC(C(=O)NC1CCN(c2ccnc(Nc3ccc(F)cc3)n2)C1)c1ccc(Cl)cc1 (centres unmarked) [GSK1379713]	7	0	0	0	0	0	0	5	0	0	0	12	0	0	0	0	5	0	0	0
O=C(NOCC1CC1)c1cc(Br)c(F)c(F)c1Nc1ccc(I)cc1Cl	20	0	0	0	0	9	0	10	5	0	0	0	0	0	0	31	3	6	18	0
O=C(Nc1cccc(Oc2ccc3nccn3n2)c1)Nc1cccc(C(F)(F)F)c1	97	0	10	24	0	27	0	8	0	0	0	39	0	0	0	10	6	0	0	0
